The supplement of paper PMC11732987, “Enantioselective OTUD7B fragment discovery through chemoproteomics screening and high-throughput optimisation” (Communications Chemistry, 2025)

What was measured:
Test in all cases: log2 ratio of Biotin-Ahx-Ub-VS probe labelling (fragment/DMSO); higher = less target engagement (more negative = stronger competition), active = hit call of the paper (q ≤ 0.05, log2 ratio ≤ -1)
Details in all cases: compound concentration: 200 uM; treatment time: 3 h
USP34 = USP34 (UniProt Q70CQ2)
Method in brief: (§1)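 The table lists average log2 ratios of fragment over vehicle, from an unpaired t-test on global-median-normalised Spectronaut label-free quantities. Proteins with ≥2 unique peptides were used. Samples were HEK293T lysate (495 µg) treated in triplicate with fragment at 200 µM or vehicle for 3 h, then with Biotin-Ahx-Ub-VS (0.5 µM final) for 1 h, with labelled DUBs NeutrAvidin-enriched and run by diaPASEF LC-MS/MS.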

USP36 = target: T1, USP36 (UniProt Q9P275)
T1 sequence (whole entry): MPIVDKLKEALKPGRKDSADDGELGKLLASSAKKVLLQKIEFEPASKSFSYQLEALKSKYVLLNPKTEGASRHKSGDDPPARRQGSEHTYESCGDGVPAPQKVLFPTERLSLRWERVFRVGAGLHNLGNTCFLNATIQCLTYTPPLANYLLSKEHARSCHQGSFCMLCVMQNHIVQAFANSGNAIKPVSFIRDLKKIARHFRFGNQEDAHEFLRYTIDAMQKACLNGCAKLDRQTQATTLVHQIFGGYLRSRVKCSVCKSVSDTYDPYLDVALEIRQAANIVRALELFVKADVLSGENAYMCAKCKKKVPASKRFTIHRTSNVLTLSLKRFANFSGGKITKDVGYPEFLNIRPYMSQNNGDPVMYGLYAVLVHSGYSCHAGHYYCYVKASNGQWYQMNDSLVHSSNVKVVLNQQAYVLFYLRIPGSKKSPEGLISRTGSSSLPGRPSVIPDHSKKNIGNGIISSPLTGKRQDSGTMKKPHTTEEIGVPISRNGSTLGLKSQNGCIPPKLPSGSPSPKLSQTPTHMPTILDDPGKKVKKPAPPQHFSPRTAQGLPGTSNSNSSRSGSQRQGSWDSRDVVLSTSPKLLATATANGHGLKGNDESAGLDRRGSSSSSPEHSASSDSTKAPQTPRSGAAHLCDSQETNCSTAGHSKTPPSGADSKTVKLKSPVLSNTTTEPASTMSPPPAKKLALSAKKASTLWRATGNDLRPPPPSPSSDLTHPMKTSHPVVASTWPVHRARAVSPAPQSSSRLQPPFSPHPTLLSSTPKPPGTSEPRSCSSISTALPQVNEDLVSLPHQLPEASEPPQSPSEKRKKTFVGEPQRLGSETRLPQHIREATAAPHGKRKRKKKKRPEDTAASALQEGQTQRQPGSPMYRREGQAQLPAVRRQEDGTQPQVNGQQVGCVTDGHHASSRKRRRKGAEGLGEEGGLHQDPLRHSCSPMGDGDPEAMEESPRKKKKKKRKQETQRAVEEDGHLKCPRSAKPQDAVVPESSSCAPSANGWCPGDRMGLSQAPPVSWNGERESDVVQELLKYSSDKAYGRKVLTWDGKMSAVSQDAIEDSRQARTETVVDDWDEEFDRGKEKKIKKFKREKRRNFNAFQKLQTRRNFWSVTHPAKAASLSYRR
Method in brief: as §1

USP38 = target: T2, USP38 (UniProt Q8NB14)
T2 sequence (whole entry): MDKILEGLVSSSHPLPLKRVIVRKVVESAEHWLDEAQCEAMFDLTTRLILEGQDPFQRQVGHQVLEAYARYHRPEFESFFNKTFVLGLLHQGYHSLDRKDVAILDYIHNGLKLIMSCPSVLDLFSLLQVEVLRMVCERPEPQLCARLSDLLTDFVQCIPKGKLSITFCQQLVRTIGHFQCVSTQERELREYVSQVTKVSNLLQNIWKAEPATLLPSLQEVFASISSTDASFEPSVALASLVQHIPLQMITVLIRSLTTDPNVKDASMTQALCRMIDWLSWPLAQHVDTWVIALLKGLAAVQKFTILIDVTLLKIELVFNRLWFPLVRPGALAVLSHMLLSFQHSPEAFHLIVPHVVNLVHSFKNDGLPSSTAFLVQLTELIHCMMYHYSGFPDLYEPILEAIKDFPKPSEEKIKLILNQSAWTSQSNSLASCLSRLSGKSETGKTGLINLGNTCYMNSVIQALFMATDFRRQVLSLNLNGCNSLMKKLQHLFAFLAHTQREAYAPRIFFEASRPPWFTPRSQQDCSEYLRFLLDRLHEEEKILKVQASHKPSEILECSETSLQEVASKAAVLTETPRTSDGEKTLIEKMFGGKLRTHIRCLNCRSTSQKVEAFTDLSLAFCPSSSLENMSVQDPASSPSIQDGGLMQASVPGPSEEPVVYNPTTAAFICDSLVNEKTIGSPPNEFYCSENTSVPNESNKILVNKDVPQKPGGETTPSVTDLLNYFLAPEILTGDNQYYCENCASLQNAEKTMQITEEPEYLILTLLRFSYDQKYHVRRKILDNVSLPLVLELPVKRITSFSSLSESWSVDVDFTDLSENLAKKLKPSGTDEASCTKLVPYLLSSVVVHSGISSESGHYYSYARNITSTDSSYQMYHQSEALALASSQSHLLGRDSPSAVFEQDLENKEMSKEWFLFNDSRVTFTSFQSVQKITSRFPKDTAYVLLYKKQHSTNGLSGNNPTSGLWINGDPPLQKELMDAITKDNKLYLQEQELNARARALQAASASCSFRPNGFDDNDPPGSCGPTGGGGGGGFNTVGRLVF
Method in brief: as §1

USP39 = target: T3, USP39 (UniProt Q53GS9)
T3 sequence (whole entry): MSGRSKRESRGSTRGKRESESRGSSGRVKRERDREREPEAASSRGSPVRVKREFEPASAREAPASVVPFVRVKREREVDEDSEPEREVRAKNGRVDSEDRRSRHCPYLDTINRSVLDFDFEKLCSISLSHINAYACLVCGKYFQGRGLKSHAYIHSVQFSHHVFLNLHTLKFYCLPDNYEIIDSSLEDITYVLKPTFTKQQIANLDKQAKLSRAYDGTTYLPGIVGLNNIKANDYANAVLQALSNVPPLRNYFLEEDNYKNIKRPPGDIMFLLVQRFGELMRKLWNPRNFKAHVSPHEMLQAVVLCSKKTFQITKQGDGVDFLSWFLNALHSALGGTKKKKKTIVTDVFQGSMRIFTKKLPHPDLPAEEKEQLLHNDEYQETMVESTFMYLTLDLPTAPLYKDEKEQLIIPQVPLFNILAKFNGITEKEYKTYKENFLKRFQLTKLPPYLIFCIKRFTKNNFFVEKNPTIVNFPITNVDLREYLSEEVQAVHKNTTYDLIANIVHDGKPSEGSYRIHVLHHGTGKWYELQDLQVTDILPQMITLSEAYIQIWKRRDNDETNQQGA
Method in brief: as §1

USP4 = target: T4, USP4 (UniProt Q13107)
T4 sequence (whole entry): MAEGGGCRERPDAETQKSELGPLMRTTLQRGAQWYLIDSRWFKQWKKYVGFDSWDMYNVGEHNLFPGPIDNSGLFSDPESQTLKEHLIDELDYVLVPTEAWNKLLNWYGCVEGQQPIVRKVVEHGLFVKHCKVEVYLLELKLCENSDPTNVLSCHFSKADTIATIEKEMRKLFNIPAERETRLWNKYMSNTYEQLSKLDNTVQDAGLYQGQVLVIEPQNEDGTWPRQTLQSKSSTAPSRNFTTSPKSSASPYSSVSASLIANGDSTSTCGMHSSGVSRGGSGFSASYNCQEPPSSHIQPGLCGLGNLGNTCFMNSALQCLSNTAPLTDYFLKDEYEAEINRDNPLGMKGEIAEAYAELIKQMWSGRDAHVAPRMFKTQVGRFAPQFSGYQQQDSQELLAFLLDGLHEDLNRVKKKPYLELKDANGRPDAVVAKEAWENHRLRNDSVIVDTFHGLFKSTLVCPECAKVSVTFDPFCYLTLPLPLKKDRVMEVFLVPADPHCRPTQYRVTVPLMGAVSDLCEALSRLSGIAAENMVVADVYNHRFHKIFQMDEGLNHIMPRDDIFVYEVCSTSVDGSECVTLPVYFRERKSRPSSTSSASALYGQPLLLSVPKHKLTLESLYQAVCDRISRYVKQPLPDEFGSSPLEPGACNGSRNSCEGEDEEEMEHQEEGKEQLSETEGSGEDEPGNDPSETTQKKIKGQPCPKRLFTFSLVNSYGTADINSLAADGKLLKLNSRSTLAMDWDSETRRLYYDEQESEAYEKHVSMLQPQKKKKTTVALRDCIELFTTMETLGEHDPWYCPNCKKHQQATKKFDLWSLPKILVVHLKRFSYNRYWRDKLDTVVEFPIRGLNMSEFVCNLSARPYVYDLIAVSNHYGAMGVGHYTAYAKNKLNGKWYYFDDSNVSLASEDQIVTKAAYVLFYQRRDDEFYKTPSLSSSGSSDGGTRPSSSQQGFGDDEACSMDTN
Method in brief: as §1

Measured: log2 ratio of Biotin-Ahx-Ub-VS probe labelling

USP34, sequence (Q70CQ2 whole entry, the tested form may be a part): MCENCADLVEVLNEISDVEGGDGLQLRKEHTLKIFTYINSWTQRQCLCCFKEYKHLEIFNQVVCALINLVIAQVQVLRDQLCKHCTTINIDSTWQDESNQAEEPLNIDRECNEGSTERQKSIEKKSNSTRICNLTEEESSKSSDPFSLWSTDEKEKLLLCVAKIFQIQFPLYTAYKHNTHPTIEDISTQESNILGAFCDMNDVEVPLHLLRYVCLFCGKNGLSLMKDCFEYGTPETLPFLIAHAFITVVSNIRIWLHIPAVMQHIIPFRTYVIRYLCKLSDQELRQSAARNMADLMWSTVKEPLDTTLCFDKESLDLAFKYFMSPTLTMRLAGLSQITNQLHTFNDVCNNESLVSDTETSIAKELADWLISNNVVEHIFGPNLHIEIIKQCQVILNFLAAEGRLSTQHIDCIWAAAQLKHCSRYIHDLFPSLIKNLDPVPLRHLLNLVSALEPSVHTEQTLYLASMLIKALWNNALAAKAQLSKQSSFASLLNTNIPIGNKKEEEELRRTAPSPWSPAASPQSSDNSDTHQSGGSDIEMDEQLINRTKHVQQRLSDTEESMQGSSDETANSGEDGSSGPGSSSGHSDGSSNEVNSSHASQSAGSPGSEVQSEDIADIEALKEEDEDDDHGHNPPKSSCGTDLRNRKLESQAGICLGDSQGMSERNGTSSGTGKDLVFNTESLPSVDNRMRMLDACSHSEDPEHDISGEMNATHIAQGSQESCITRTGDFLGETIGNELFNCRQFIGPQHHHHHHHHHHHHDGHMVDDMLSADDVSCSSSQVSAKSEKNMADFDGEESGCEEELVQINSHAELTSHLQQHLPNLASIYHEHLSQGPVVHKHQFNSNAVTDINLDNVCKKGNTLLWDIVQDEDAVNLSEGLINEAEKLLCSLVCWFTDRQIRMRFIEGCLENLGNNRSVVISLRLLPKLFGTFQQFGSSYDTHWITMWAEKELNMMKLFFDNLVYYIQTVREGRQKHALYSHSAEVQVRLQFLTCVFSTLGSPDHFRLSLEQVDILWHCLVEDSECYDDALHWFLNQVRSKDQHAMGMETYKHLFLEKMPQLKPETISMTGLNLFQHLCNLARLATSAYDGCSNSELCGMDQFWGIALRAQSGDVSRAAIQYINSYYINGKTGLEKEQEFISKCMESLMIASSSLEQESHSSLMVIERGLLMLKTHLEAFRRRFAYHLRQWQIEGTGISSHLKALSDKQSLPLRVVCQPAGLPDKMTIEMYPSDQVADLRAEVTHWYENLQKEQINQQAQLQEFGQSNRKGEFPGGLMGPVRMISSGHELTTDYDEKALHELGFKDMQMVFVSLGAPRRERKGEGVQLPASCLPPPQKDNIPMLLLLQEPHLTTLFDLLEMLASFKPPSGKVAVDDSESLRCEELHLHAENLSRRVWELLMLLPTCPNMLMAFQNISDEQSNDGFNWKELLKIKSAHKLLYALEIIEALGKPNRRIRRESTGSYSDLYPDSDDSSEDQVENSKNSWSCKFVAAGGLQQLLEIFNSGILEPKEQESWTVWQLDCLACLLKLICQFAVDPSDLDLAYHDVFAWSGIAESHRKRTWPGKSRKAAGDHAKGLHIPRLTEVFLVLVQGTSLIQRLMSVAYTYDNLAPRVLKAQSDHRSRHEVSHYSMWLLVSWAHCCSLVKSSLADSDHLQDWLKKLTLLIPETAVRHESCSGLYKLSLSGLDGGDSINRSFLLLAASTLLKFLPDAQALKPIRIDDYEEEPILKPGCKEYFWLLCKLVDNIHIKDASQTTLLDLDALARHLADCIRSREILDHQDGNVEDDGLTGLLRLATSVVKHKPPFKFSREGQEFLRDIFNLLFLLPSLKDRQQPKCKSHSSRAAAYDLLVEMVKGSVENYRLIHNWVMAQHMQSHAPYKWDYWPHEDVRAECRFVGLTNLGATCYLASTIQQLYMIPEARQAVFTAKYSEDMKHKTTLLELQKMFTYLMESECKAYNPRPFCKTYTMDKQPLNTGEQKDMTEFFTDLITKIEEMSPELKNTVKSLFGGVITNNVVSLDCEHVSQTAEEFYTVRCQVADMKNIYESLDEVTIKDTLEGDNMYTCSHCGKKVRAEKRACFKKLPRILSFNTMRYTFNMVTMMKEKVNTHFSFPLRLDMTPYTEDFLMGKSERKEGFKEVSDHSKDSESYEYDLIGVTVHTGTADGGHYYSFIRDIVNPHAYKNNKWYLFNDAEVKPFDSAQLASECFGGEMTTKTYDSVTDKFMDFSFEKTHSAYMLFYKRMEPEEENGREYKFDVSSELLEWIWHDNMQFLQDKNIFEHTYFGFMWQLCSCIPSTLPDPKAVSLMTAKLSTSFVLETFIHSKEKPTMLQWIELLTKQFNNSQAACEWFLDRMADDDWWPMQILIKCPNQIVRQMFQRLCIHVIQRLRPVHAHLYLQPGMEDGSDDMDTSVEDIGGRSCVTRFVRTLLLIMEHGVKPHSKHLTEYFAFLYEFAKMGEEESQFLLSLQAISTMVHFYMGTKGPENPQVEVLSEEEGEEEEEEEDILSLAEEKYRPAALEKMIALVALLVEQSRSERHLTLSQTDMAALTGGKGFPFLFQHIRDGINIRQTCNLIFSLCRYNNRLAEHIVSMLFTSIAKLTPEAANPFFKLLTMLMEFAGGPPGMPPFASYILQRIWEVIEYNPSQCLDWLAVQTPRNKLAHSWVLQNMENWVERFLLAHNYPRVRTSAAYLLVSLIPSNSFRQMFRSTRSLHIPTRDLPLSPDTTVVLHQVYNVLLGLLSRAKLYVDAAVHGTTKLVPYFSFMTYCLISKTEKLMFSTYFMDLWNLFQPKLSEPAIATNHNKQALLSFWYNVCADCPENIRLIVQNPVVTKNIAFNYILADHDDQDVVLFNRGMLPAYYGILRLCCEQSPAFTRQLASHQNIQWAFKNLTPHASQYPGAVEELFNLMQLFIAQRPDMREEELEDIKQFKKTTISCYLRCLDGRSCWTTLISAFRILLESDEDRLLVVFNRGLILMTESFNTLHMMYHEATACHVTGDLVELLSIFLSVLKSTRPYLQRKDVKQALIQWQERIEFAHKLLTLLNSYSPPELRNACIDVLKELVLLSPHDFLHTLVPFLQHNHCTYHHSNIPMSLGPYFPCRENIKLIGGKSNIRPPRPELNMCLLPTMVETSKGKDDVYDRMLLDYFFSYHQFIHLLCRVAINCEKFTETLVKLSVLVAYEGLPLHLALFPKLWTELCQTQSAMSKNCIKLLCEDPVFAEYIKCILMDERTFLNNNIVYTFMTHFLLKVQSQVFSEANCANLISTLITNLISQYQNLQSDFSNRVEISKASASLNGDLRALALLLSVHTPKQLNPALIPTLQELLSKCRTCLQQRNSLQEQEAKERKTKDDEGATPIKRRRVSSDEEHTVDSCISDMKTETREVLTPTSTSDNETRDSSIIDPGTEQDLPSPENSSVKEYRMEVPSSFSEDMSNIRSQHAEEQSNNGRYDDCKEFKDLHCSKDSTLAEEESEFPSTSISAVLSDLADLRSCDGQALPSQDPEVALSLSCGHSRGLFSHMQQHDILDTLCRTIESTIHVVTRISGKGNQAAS

Cc1ccc(CC(CO)CNC(=O)CCl)cc1 (stereo not given)
inactive: USP34 -0.117 | USP36 -0.19 | USP38 -0.239 | USP39 -0.321 | USP4 -0.14
